Compound activity (PubChem BioAssay)
ASK1 inh: ASK1 kinase inhibitors, primary screen, biochemical, AlphaScreen; Mitogen-activated protein kinase kinase kinase 5 (Homo sapiens), Q99683; AlphaScreen MKK6 phosphorylation by ASK1, luminescence; actives 0.99% (n = 22,000); inhibition, % at 7.44 µM; in the data active = inhibition above about 35%
ULK1 primary: ULK1 kinase inhibitors, primary screen, biochemical, AlphaScreen | actives 1.9% (n = 30,000) | AlphaScreen Atg13 phosphorylation by ULK1, luminescence | inhibition, % at 5.96 µM | AID 1259251, 2017; in the data active = inhibition above about 43%
TruHits interf: AlphaScreen signal interference by compounds, dose response, artefact control for ASK1 inhibitor project, biochemical, TruHits beads | shares compounds with ASK1 inh | signal interference counterscreen | IC50, µM | actives 20% (n = 220) | AID 1159604, 2016;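 active = IC50 of 10 µM or lower in the counterscreen; inactive = IC50 above 10 µM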;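 also: loss of AlphaScreen light from TruHits beads alone with no ASK1 enzyme present; potency of signal reduction so a low IC50 flags an assay artifact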
Of the large screens only hits and unclear results are named; the others gave an inactive call (follow-up assays come after a bar, where shown). A selection: hits, their analogues and other compounds. The true share with any hit is near 2.5%.

Cc1cc(Nc2ccc(N3CCOCC3)cc2)nc(Nc2cccc(N(C)C)c2)n1	ASK1 inh 41.2 | TruHits interf inactive
Cc1cnc(-c2cccc(N)c2)nc1Nc1ccc(N2CCOCC2)cc1	ASK1 inh 51.4 | TruHits interf inactive
COc1cc(NC(=O)c2cc(N3CCc4ccccc4C3)nc3ccccc23)cc(OC)c1OC	none
COc1cc(N2CCOCC2)ccc1Nc1cc(-c2cnn(C)c2)c(Cl)cn1	none
CCCNc1nc(-c2csc3ccccc23)nc2c1ncn2C1CCCCC1	none
NC(=O)c1ccccc1Nc1ccnc(Nc2ccc(N3CCOCC3)cc2)c1	none
Fc1ccc2c(c1)OCC(c1nc3ccc(-c4ccncc4)cc3[nH]1)O2 (centres undefined)	none
CCN1CCc2nc(NC(=O)c3cccc(Br)c3)sc2C1	none (no result: ASK1 inh)
Cc1cc(NCc2cccc(C(F)(F)F)c2)nc(Nc2cccc(N(C)C)c2)n1	ASK1 inh 40.1 | TruHits interf inactive
FC(F)(F)c1ccc(Cn2cnc3c(Nc4ccc(N5CCOCC5)cc4)nc(NC4CCN(Cc5ccccc5)CC4)nc32)cc1	ASK1 inh 36.6 | TruHits interf inactive
Oc1ccc(CCNc2nc(NC3CCN(Cc4ccccc4)CC3)nc3c2ncn3Cc2ccc(C(F)(F)F)cc2)cc1	ASK1 inh 38.9 | TruHits interf inactive
CN(C)c1cccc(Nc2nc(Nc3ccccc3)c3[nH]cnc3n2)c1	none
Cc1noc(C)c1-c1cncc(C(=O)NCCN2CCOCC2)c1	none
O=C(NCc1cccc(C(F)(F)F)c1)c1ccnc(Nc2ccccn2)c1	none
COc1cc(Nc2ccnc(Nc3cccc(N(C)C)c3)n2)cc(OC)c1OC	ASK1 inh 39.2 | TruHits interf 6.94
COc1cc(Nc2nc(-c3ccc(C(N)=O)cc3)nc3c2ncn3C2CCCCC2)cc(OC)c1OC	ASK1 inh 40.4 | TruHits interf inactive
O=C(NC1CC1)c1ccc(-c2cccc(C(=O)Nc3ccc(Oc4ccccc4)cc3)n2)cc1	none
CC(C)(C)OC(=O)N1CCC[C@H]1C(=O)NC1CCC(Nc2ccc3[nH]ncc3c2)CC1 (some centres undefined)	none
Nc1cccc(-c2nc3ncnc(Nc4ccc(N5CCOCC5)cc4)c3[nH]2)c1	ASK1 inh 36.1 | TruHits interf inactive
CCNc1nc(NCCOc2ccccc2)c2ncn(-c3ccsc3)c2n1	none
CCCNc1nc(-c2c(C)nn(C)c2C)nc2c1ncn2C1CCCCC1	none
Fc1cc(-c2ccnc(Nc3cccc(CN4CCOCC4)c3)n2)cc(N2CCOCC2)c1	none
CN(C)CCOc1cc(-c2cn[nH]c2)ccc1NC(=O)C1COc2ccc(C(=O)NC3CC3)cc2C1 (centres undefined)	none
O=C(c1cc(Nc2ccc3[nH]ncc3c2)ccn1)N1CCOCC1	none
O=C(Nc1ccc2[nH]ncc2c1)C1CCNC1 (centres undefined)	none
COc1ccc(-c2nc3ncnc(NCc4cccc(C(F)(F)F)c4)c3[nH]2)cc1	none
CS(=O)(=O)c1ccc2c(c1)NC(=O)CN2C(=O)c1ccco1	none (no result: ASK1 inh)
COc1ccc(CCNc2nc(-c3csc4ccccc34)nc3c2ncn3Cc2ccc(C(F)(F)F)cc2)cc1	none
Cc1ccc(-c2ncn(-c3ccc(Nc4nccc(-c5ccc(S(C)(=O)=O)c(N6CCCC(O)C6)c5)n4)cc3)n2)cn1 (centres undefined)	none
Cn1ccc2cc(-c3cc(Nc4ccc(N5CCOCC5)cc4)nc(N)n3)ccc21	ASK1 inh 46.3 | TruHits interf inactive
Nc1ccc2cnn(-c3cccc(C(=O)NCCN4CCOCC4)c3)c2c1	none
CNC(=O)c1ccccc1Nc1cc(Nc2ccc(N3CCOCC3)cc2OC)ncc1C	none
CN(C)c1cccc(Nc2nccc(NCCOc3ccccc3)n2)c1	ASK1 inh 43.1 | TruHits interf inactive
N[C@H](Cc1ccc(Br)cc1)C(=O)N1CCC(C(=O)Nc2ccncc2)CC1	none
Fc1ccc(-c2c(-c3ccnc(Nc4ccc(N5CCOCC5)cc4)c3)noc2NCc2ccccc2)cc1	ASK1 inh 36.6 | TruHits interf inactive
Cc1ncc(COP(=O)(O)O)c(C=O)c1O	none (no result: ASK1 inh)
c1cc(-c2cn[nH]c2)cc(Nc2ccc(N3CCOCC3)cc2)n1	none
O=C(NCCN1CCOCC1)c1cnc(Nc2nccc3ccccc23)s1	none
Cc1ccc(-c2ncn(-c3ccc(Nc4ncc5ccc(-c6cnn(C)c6)cc5n4)cc3)n2)cn1	none
c1cc(Nc2nc(NC3CC3)c3[nH]cnc3n2)ncn1	none
O=C(NCCCN1CCCC1=O)c1cnc(Nc2ccncn2)s1	none
COc1ccc(CCNC(=O)c2ccc3nc(Nc4ccncc4)sc3c2)cc1	none
COc1ccc2c(c1)C[C@H](C(=O)Nc1ccc(-c3cn[nH]c3)cc1N1CCC(N(C)C)CC1)NC2	none
Cc1cnc(-c2csc3ccccc23)nc1Nc1ccc(N2CCOCC2)cc1	ASK1 inh 42.5 | TruHits interf inactive
